Test results: PubChem BioAssay (NCATS)
Where “and” joins values, the source holds several entries; their conditions need not be identical. Equal entries are not always repeated. Results filed as inconclusive are left out. Calls of active or inactive are those of the source. Unless noted, calls follow the shape of the dose curve; as a rule, active = well fitted curve in the direction sought with a large enough effect; inconclusive = small, poorly fitted or top-dose-only effect, or another doubt; inactive = no such curve, though single readings can be large; an effect the other way counts as inactive or inconclusive.

Legend:
[1] = Cell Proliferation Assay Versus the ED40515 IL2 Dependent ATL cell lines (AID 1053195; calls by dose curve); settings: ED40515 IL2-dependent ATL cells
Method in brief: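 CellTiter-Glo luminescence (15 min, RT) measured viability after 48 hours at 37C; cells were ED40515 +IL2, 1000/well, in phenol red-free RPMI with 5% FBS. Controls: DMSO and 9.2 uM bortezomib.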

[2] = High-throughput drug toxicity screening in the BPDCN cell line Gen2.2 (AID 1224824; call rule not given here;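 also: cells exposed to compounds for 48 h before reading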); settings: Gen2.2 BPDCN cells; at 45.8 µM (top of the series) unless noted
Method in brief: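 Readout is ATP luminescence from Gen2.2 cells after two days of drug exposure in serum-containing medium at 37 °C. Values express percent activity, with vehicle defining full signal and 9.2 uM bortezomib defining zero.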

[3] = High-throughput drug toxicity screening in the BPDCN cell line Cal-1 (AID 1224825; call rule not given here); settings: Cal-1 BPDCN cell viability, qHTS; at 45.8 µM (top of the series) unless noted
Method in brief: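 Viability of the BPDCN line Cal-1 is measured as ATP-based luminescence (CellTiter-Glo) following 48 h incubation with compounds. Percent activity uses DMSO-treated wells as 100% and 9.2 uM bortezomib as 0%.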

[4] = qHTS assay for measurement of the activity of small molecule inhibitors on Zika virus induced Caspase-3 activity in human iPSC derived neural progenitor cells (hNPCs) (AID 1224857); settings: hNPCs ZIKV-induced caspase-3/7, Caspase-Glo luminescence, 6 h; series mostly up to 45.7 µM; also: nearly all actives have a fitted effect of over 65% in size; also: potency is read from the fitted curve at half-maximal effect
Method in brief: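 Cells were plated at 350 per well and grown 16 to 20 hours. Compound pretreatment lasted one hour, after which ZIKV (2 FFU/cell) was added for 6 hours. Percent inhibition was normalized between uninfected and infected controls.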

[5] = qHTS assay for measurement of the activity of small molecule inhibitors on Zika virus induced Caspase-3 activity in human astrocytoma cells (AID 1224859); settings: SNB-19 ZIKV-induced caspase-3/7, luminescence, 6 h; series mostly up to 45.7 µM;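 also: plate controls were ZIKV-infected untreated cells for no effect and uninfected cells for full effect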
Method in brief: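 Percent inhibition of virus-induced caspase-3/7 signal is calculated against uninfected and ZIKV-infected control cells. Cells are SNB-19, infected at 2 FFU/cell for 6 h after 1 h compound exposure.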

[6] = qHTS Screen of the MIPE 4.0 Collection Against Ewings Sarcoma (RDES) (AID 1259252); settings: RD-ES Ewing sarcoma viability, CellTiter-Glo, 48 h; series mostly up to 45.8 µM; also: nearly all actives have a fitted effect of over 35% in size; also: potency is read from the fitted curve at half-maximal effect
Method in brief: (§1)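 Measured: ATP luminescence (CellTiter-Glo) 10 min after reagent addition, following 48 h drug treatment. Relative luciferase units converted to percent activity, with no-cell wells as full and DMSO wells as zero inhibition.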

[7] = qHTS Screen of the MIPE 4.0 Collection Against Ewings Sarcoma (EW8) (AID 1259255); settings: EW8 Ewing sarcoma viability, CellTiter-Glo, 48 h; series mostly up to 45.8 µM; also: nearly all actives have a fitted effect of over 35% in size; also: potency is read from the fitted curve at half-maximal effect;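 as to viability: 100% = DMSO-treated cells and 0% = medium-only wells without cells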
Method in brief: as §1

[8] = qHTS Screen of the MIPE 4.0 Collection Against Ewings Sarcoma (TC32) (AID 1259256); settings: TC32 Ewing sarcoma viability, CellTiter-Glo, 48 h; series mostly up to 45.8 µM; also: nearly all actives have a fitted effect of over 45% in size; also: potency is read from the fitted curve at half-maximal effect
Method in brief: as §1

[9] = Identifying Small Molecule Inhibitors of Pancreatic Cancer Stem Cells (SN12C, Adherent) (AID 1259358); settings: viability/growth inhibition; series mostly up to 46.1 µM;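 also: cell survival measured after 48 h of compound exposure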; also: potency is read from the fitted curve at half-maximal effect
Method in brief: (§2)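 After a 4 h attachment period, compounds were pinned into wells and cultures held 48 h under standard incubator conditions. Viability was then measured as CellTiter-Glo luminescence following 10 min at room temperature.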

[10] = Identifying Small Molecule Inhibitors of Pancreatic Cancer Stem Cells (SN12C, Spheroid) (AID 1259360); settings: Potency: SN12C spheroid viability; series mostly up to 46.1 µM; also: potency is read from the fitted curve at half-maximal effect;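 as to viability (% of control): 100% = DMSO-treated cells and 0% = wells without cells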
Method in brief: (§3)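 Spheroids grown 14 days in stem cell media on hydrogel-coated nonadherent plates; 2D lines seeded directly. Compounds added after 4 h attachment, 48 h at 37C, 5% CO2; CellTiter-Glo luminescence normalized to DMSO (no inhibition) and no-cell wells (full inhibition).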

[11] = Identifying Small Molecule Inhibitors of Pancreatic Cancer Stem Cells (A278, Adherent) (AID 1259361); settings: series mostly up to 46.1 µM;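 also: viability read after 48 h compound exposure; nearly all actives have a fitted effect of over 35% in size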;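 as to viability (% of control): 100% = DMSO-treated cells and 0% = cell-free media-only wells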
Method in brief: as §2

[12] = Identifying Small Molecule Inhibitors of Pancreatic Cancer Stem Cells (Panc1, Adherent) (AID 1259362); settings: Potency: viability; series mostly up to 46.1 µM;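 also: compound exposure lasted 48 h before the viability read; plate controls were DMSO-treated cells for no effect and cell-free media wells for full effect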
Method in brief: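 Viability is scored by CellTiter-Glo luminescence 48 h after dosing, expressed as percent activity against vehicle and no-cell references. Spheroid formats rely on cells cultured 14 days in stem cell media beforehand.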

[13] = P-glycoprotein substrates identified in KB-8-5-11 adenocarcinoma cell line, qHTS therapeutic library screen (AID 1346987); settings: KB-8-5-11 (P-gp overexpressing) viability, CellTiter-Glo, 72 h; series mostly up to 44.5 µM; also: nearly all actives have a fitted effect of over 65% in size; also: potency is read from the fitted curve at half-maximal effect
Method in brief: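 Human cervical adenocarcinoma KB-8-5-11 cells, selected in colchicine to over-express P-gp and assayed without it, were exposed for 72 h to titrated compounds. An ATP-based luminescent viability signal gave AC50.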

[14] = qHTS Screen of the MIPE 4.0 Collection Against Ewings Sarcoma (TC71) (AID 1259253); settings: TC71 Ewing sarcoma viability, CellTiter-Glo, 48 h; series mostly up to 45.8 µM; also: nearly all actives have a fitted effect of over 40% in size; also: potency is read from the fitted curve at half-maximal effect
Method in brief: as §1

[15] = Identifying Small Molecule Inhibitors of Pancreatic Cancer Stem Cells (A2780, Spheroid) (AID 1259357); settings: Potency: A2780 spheroid viability; series mostly up to 46.1 µM; also: potency is read from the fitted curve at half-maximal effect;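 also: spheroids pre-formed over 14 days in stem cell medium on hydrogel; compound exposure lasted 48 h before the ATP luminescence read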
Method in brief: as §3

[16] = Identifying Small Molecule Inhibitors of Pancreatic Cancer Stem Cells (Panc1, Spheroid) (AID 1259359); settings: Panc1 spheroid cancer stem cell viability; series mostly up to 46.1 µM;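 also: potency is read from the fitted curve at half-maximal effect; compound exposure lasted 48 h before reading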
Method in brief: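 Adherent (2D) versus sphere (3D) formats; spheres generated 14 d in SCM beforehand. Compound transferred by pin tool after 4 h, 48 h incubation, CellTiter-Glo endpoint.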

[17] = qHTS assay to identify small molecule inhibitors of chordoma cells - UCH-2 (AID 1259356); settings: UCH-2 chordoma viability, CellTiter-Glo ATP luminescence, 48 h; series mostly up to 46.1 µM; also: % is scaled to controls: 0 for no effect and ±100 for the full control effect
[18] = P-glycoprotein substrates identified in KB-3-1 adenocarcinoma cell line, qHTS therapeutic library screen (AID 1346986); settings: KB-3-1 parental cells viability, CellTiter-Glo, 72 h; series mostly up to 44.5 µM; also: nearly all actives have a fitted effect of over 60% in size;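 also: potency is read from the fitted curve at half-maximal effect; potency is for cytotoxicity meaning loss of cell viability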
Method in brief: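 Using luminescence to quantify ATP, parental and P-gp-overexpressing KB cells were compared after 72 h compound titration. KB-8-5-11 was also run with the P-gp inhibitor tariquidar.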

| Compound | Potency [1] | cell viability, % of control (lower = more cytotoxic) [2] | viability (% of control) [3] | Potency [4] | Potency [5] | Potency [6] | Potency [7] | Potency [8] | Potency [9] | Potency [10] | IC50 (viability decrease) [11] | Potency [12] | Potency [13] | Potency [14] | Potency [15] | Potency [16] | outcome [17] | Potency [18] |
| --- | --- | --- | --- | --- | --- | --- | --- | --- | --- | --- | --- | --- | --- | --- | --- | --- | --- | --- |
| CCc1cc(Nc2nccc(-c3c(-c4ccc(OC)c(C(=O)Nc5c(F)cccc5F)c4)nc4ccccn34)n2)c(OC)cc1N1CCC(N2CCN(S(C)(=O)=O)CC2)CC1 | 1.66 µM (active) | 179% | 79.3% | inactive | inactive | 26.4 µM (active) | 18.7 µM (active) | 16.6 µM (active) | inactive | inactive | inactive | inactive | inactive |  |  |  |  |  |
| CCCS(=O)(=O)Nc1ccc(F)c(C(=O)c2c[nH]c3ncc(Cl)cc23)c1F | 16.6 µM (active) | 113% | 17.1% | inactive | inactive | 14.8 µM (active) |  | 16.6 µM (active) |  |  |  |  |  | 18.7 µM (active) | inactive |  |  |  |
| CCC(=O)N[C@H]1CC[C@H](C(=O)N(C)c2ccc(-c3nc4ccccc4o3)cc2)C1 | 3.32 µM (active) | 198% | 92.1% | inactive | inactive |  |  |  |  | 18.7 µM (active) |  |  |  | 2.35 µM (active) | 14.8 µM (active) | 3.72 µM (active) |  |  |
| N#Cc1ccc(C(c2ccc(C#N)cc2)n2cncn2)cc1 | 10.5 µM (active) | 33% | 70.2% | inactive | inactive |  | 20.9 µM (active) | 14.8 µM (active) | inactive | inactive | inactive |  | inactive |  | inactive |  | inactive |  |
| Oc1cccc(-c2nc(N3CCOCC3)c3oc4ncccc4c3n2)c1 | 0.743 µM (active) | 8.19% [at 92.2 µM] | 17.8% [at 92.2 µM] | inactive | inactive | 0.96 µM (active) | 0.429 µM (active) | 0.0762 µM (active) | 0.0743 µM (active) |  | 0.105 µM (active) |  | 108 nM (active) and 517 nM (active) |  | 0.833 µM (active) |  |  | 0.58 µM (active) |
| CS(=O)(=O)c1ccc(C(=O)Nc2ccc(Cl)c(-c3ccccn3)c2)c(Cl)c1 | 13.2 µM (active) | 312% | 65.3% | inactive | inactive | inactive | inactive | inactive | inactive | inactive |  |  | inactive | inactive |  |  |  |  |
| O=C(c1cc(Cc2n[nH]c(=O)c3ccccc23)ccc1F)N1CCN(C(=O)C2CC2)CC1 | 16.6 µM (active) | 71.5% | 45.4% | inactive | inactive | 8.33 µM (active) |  | 3.72 µM (active) |  | 18.7 µM (active) |  |  | inactive |  |  |  |  |  |
| CCn1c(-c2nonc2N)nc2cnc(Oc3cccc(NC(=O)c4ccc(OCCN5CCOCC5)cc4)c3)cc21 | 0.59 µM (active) | 84.4% | 33.2% | inactive | inactive | 5.9 µM (active) | 11.8 µM (active) | 5.9 µM (active) | inactive |  |  | inactive | 1.64 µM (active) | 13.2 µM (active) |  |  |  | 3.66 µM (active) |
| CCN(CC)CCCC(C)Nc1nc(C)cc(Nc2ccc3nc(C)cc(N)c3c2)n1 (centres undefined) | 18.7 µM (active) | 55.4% | 74.8% | inactive | inactive | inactive |  |  | inactive | inactive | inactive |  | inactive | inactive |  |  |  | inactive |
| S=C(NCc1ccc2c(c1)OCO2)N1CCN(c2ncnc3c2oc2ccccc23)CC1 | 0.0662 µM (active) | 387% [at 92.2 µM] | 56.7% [at 92.2 µM] | inactive | inactive | 1.91 µM (active) | 4.81 µM (active) | 12.1 µM (active) | 13.2 µM (active) | 14.8 µM (active) | 4.18 µM (active) |  |  | 7.62 µM (active) | 16.6 µM (active) | 7.43 µM (active) |  |  |
| O=C(O)CCc1ccc(NCc2cccc(Oc3ccccc3)c2)cc1 | 0.0833 µM (active) | 132% | 108% | inactive | inactive | inactive | inactive | inactive | inactive | inactive | inactive | inactive | inactive |  |  |  |  |  |
| Cc1csc(NC(=O)c2sc3nc4c(c(C(F)(F)F)c3c2N)CCC4)n1 | 18.7 µM (active) | 36.4% | 93.3% | 23.5 µM (active) | inactive | 1.48 µM (active) | 13.2 µM (active) | 6.62 µM (active) | inactive | inactive | inactive | inactive | inactive | 4.18 µM (active) | inactive |  |  |  |
| CNC(=O)c1ccc(N2C(=S)N(c3ccc(C#N)c(C(F)(F)F)c3)C(=O)C2(C)C)cc1F | 16.6 µM (active) | 185% | 112% | inactive | inactive | inactive | inactive | inactive | inactive |  | 23.5 µM (active) | inactive | inactive | inactive | 0.166 µM (active) |  |  |  |
| COc1c(Cl)cc2c([nH]c3cnccc32)c1NC(=O)c1cccnc1C | 33.2 µM (active) | 41.9% | 77.1% | inactive | inactive | 0.59 µM (active) |  |  | inactive |  | inactive |  | inactive |  |  |  |  | inactive |
